Most compounds without a hit are left out; they make up all but 3.9% or so of the library.
AHR activator: AHR activators, primary screen, cell-based, luminescence, luciferase reporter, human; Aryl hydrocarbon receptor (Homo sapiens), P35869; AID 2796, 2010; activation, % at 5 µM; 320,000 tested, 2.5% active; AHR-responsive luciferase reporter cells; in the data active means activation above about 47%
PLC-gamma1 inh: PLC-gamma1 enzyme inhibitors, primary screen, biochemical, fluorescence, purified enzyme; inhibition, % at 12.2 µM; 370,000 tested, 0.84% active; 1-phosphatidylinositol 4,5-bisphosphate phosphodiesterase gamma-1 (Homo sapiens), P19174; AID 720700, 2013; fluorogenic substrate; in the data active means inhibition above about 9.5%
Yeast superoxide: reduction of superoxide in aged yeast, primary screen, HTS; S. cerevisiae aged cells, superoxide DHE fluorescence; stronger effect = lower value; superoxide response (% of plate mean), % at 10 µM; 330,000 tested, 0.18% active;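 active means superoxide response under a set limit, about three screen SD below normal, cut at about 65% in these data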;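 further: yeast aged for seven days with compound at 30 °C before DHE staining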
PLCb3 inh: human PLC-beta3 inhibitors, primary screen, biochemical, fluorescence; 1-phosphatidylinositol 4,5-bisphosphate phosphodiesterase beta-3 (Homo sapiens), Q01970; Purified PLC-beta3, fluorogenic substrate; inhibition, % at 12.2 µM; 370,000 tested, 0.18% active; AID 720704, 2013; in the data active means inhibition above about 11%
Target sequence (Q01970 whole entry, looked up): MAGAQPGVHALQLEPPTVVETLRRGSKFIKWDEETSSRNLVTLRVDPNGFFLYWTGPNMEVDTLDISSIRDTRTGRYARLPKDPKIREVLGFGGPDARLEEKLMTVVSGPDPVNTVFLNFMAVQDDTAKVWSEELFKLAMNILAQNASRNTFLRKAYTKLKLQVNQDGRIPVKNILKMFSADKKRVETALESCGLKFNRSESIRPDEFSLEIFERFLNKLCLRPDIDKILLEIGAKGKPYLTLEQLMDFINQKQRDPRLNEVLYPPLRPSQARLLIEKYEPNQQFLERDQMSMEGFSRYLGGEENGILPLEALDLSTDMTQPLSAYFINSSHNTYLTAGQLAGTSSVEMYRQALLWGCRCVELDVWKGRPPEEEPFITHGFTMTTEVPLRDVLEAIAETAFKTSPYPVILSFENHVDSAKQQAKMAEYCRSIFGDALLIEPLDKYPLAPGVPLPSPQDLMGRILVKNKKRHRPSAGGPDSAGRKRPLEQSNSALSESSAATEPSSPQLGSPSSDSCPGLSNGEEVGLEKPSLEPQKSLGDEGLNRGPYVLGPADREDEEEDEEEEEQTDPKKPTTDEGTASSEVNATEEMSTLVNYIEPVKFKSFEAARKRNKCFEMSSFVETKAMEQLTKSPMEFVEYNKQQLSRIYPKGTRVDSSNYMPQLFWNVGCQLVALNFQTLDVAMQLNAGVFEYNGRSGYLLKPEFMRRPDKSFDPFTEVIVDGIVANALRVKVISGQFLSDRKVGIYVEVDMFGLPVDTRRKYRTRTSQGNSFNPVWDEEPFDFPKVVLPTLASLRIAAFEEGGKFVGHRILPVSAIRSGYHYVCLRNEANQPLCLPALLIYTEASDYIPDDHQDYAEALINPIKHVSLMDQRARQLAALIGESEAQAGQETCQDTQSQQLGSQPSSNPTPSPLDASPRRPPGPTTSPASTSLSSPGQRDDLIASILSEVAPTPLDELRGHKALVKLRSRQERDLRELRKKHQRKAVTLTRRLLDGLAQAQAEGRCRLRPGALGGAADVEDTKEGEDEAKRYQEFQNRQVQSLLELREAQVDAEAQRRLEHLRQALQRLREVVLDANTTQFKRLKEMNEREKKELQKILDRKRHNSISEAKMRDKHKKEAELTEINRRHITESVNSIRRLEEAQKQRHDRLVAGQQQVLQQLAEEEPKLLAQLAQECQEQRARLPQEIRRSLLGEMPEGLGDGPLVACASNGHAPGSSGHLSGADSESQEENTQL
HIF act: HIF pathway transcriptional activators, primary screen, cell-based, U2OS HRE-luciferase, luminescence; U2OS HRE-luciferase reporter; normalized: DMSO 0%, desferrioxamine 100%; activation, % at 7.5 µM (by protocol); 300,000 tested, 0.32% active;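 active means mean activation of at least 10% of the iron chelator positive control signal, with at least half of replicates also reaching 10%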
HGIII-sPLA2 inh: human group III sPLA2 inhibitors, primary screen, biochemical, QFRET, BODIPY PC-A2 liposome substrate | Group 3 secretory phospholipase A2 (Homo sapiens), Q9NZ20 | QFRET BODIPY PC-A2 liposome hydrolysis, fluorescence | inhibition, % at 12.2 µM | 370,000 tested, 0.56% active;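 active means inhibition above mean plus 3 SD of compounds lying within the high and low control bounds, cut at about 19% in these data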
Large screens that a line does not name were inactive.

Cc1csc(-c2ccc3cc(Cl)cc(Cl)c3n2)n1	none (no result: AHR activator, Yeast superoxide, HIF act)
O=C(Nc1nc2ncccn2c1-c1ccccc1)c1ccccc1	none (no result: AHR activator, Yeast superoxide, HIF act)
CN1c2ccsc2/C(=N/Nc2ccc(F)cc2)CS1(=O)=O	AHR activator 65.2
Cc1nc2ccccc2n1CCN1CCOCC1	AHR activator 72
COc1ccc(S(=O)(=O)Nc2ccccc2)cc1	none
Cn1c(SCC(=O)NC2CCCC2)nnc1-c1ccccn1	none
C=CC[C@@H](Cc1ccc(F)cc1)C(=O)OC[C@@H]1CCCN1C(=O)[C@H](CC=C)CC(=O)N[C@H](CO)Cc1ccccc1	PLC-gamma1 inh 9.7, PLCb3 inh 12 (no result: HIF act)
CC1CCN(Cc2nnnn2CCCC(=O)NCCc2cnn(C)c2)CC1	HIF act 67
O=C(c1ccccn1)N(Cc1ccco1)C1(C(=O)Nc2ccc(Br)cc2)CCCCC1	none (no result: AHR activator, Yeast superoxide, HIF act)
O=C(C1CCN(c2ncnc3c2sc2cccc(F)c23)CC1)N1CCN(Cc2ccccc2)CC1	none (no result: AHR activator, Yeast superoxide, HIF act)
COc1ccc(S(N)(=O)=O)cc1C(=O)NC1CCCc2ccccc21 (configuration not stated)	none
O=C(Nc1cc2nn(-c3ccccc3)nc2cc1Cl)c1ccco1	AHR activator 47.3
Cc1c(-c2cc(Br)ccc2O)nc2cc3c(cc2c1C)OCO3	AHR activator 62.7
CCOc1ccc(NC(=O)c2ccc(Cn3nc(C)cc3C)o2)cc1	AHR activator 47
CO[C@@H]1CN(C)C(=O)c2cc(NC(=O)NC3CCCCC3)ccc2OC[C@@H](C)N(CC2CCOCC2)C[C@@H]1C	none (no result: AHR activator, Yeast superoxide, HIF act)
O=c1cnn(-c2ccccc2)c(-c2ccccc2)c1	AHR activator 50.5
O=C(NCCCN1CCOCC1)c1cc(-c2cccs2)on1	HIF act 20
O=C(CN1CCCC1)Nc1c2c(nc3ccccc13)N(Cc1ccccc1)CC2	AHR activator 71.2
COc1ccc(C(=O)NC(=S)Nc2cccnc2)cc1[N+](=O)[O-]	AHR activator 59, Yeast superoxide 48
CCOc1ccc(CSC(=N)N)cc1	none
Cc1c(C)n(CCc2ccccc2)c2ncnc(NCCCO)c12	AHR activator 51
O=C(N/N=C/c1ccc([N+](=O)[O-])o1)c1cn(-c2ccccc2)nc1-c1ccc(Cl)cc1	none
Cc1ccc(CNC(=O)C2c3ccccc3C(=O)N3CCc4ccccc4C23)o1 (configuration not stated)	AHR activator 115.0
Cc1ccc2nc(-c3cccc(Cl)c3)c(Cc3cccc(Cl)c3)n2c1	none (no result: AHR activator, Yeast superoxide, HIF act)
O=C(CNc1ccccc1)N/N=C/c1ccc2c(c1)OCO2	AHR activator 53
C#CCNC(=O)C1=C[C@@H](c2cn(C(C)=O)c3ccccc23)C[C@@H](OCc2ccc(CO)cc2)O1	AHR activator 47 (no result: Yeast superoxide)
O=C(/C=C/c1ccco1)Oc1cc(Br)cc(/C=N/NC(=O)c2ccccc2O)c1	HIF act 97
CCSc1nc(=S)cc(C)[nH]1	Yeast superoxide 59.2
CN(C)c1ccc(P(=O)(Nc2ccccc2)N2CCOCC2)c(NC(=O)c2cccs2)c1 (configuration not stated)	none
COc1cccc(C(C#N)N2N=C(C)CC2(C)C)c1O (configuration not stated)	PLC-gamma1 inh 12
Cc1ccc(C(=O)ONC(=O)c2ccc(Cl)cc2)cc1[N+](=O)[O-]	AHR activator 55.4
Cc1onc(-c2ccccc2Cl)c1C(=O)OCC(=O)Nc1ccc2c(c1)OCO2	AHR activator 56
C=CCN1C(C(=O)OC)CN(Cc2cn(CCC3OCCO3)nn2)CCS1(=O)=O (configuration not stated)	none (no result: AHR activator, Yeast superoxide, HIF act)
CC(C)N1CCSC1=S	none (no result: AHR activator, Yeast superoxide, HIF act)
O=C(Cn1ncc2c([nH]c3ccccc32)c1=O)NCCCN1CCN(c2ccccc2)CC1	none
COC(=O)C1CN(CCc2ccccc2)CCS(=O)(=O)N1Cc1ccccc1F (configuration not stated)	none (no result: AHR activator, Yeast superoxide, HIF act)
COc1c(Br)cc(Br)cc1/C=N/NC(=O)c1cccnc1	none (no result: AHR activator)
Cc1sc2nc(-c3ccncc3)[nH]c(=O)c2c1-c1ccccc1	AHR activator 54 (no result: PLC-gamma1 inh, PLCb3 inh, HGIII-sPLA2 inh)
CCN(C(=O)CN1C(=O)NC2(CCC(C)CC2)C1=O)C1CCCCC1 (configuration not stated)	none (no result: AHR activator, Yeast superoxide, HIF act)
CCN1CCCCC(NC(=O)c2ccc(Cl)cc2Cl)C1=O (configuration not stated)	none (no result: AHR activator, Yeast superoxide, HIF act)
Cc1cc(C)cc(NC(=O)c2cccc(NC(=O)c3ccco3)c2)c1	HIF act 53
Cc1cccc(N=C2NC(=O)/C(=C/c3cccnc3)S2)c1C	AHR activator 47
COc1ccc(-c2c(-c3ccsc3)oc3ccc(N4CCOCC4)cc23)cc1	AHR activator 47.1
CCCCCCCCN1C(=O)[C@@H](CC(=O)NCC2CCCCC2)C[C@@]2(C(=O)OC)C1=C[C@H](COCc1ccccc1)O[C@@H]2C	none (no result: AHR activator, Yeast superoxide, HIF act)
Cn1cccc1C(=O)OCc1ccc(C(C)(C)C)cc1	none
Cn1cnc2cc(NCc3cccs3)ccc21	AHR activator 50
CCOc1cc(N2CCOCC2)c(OCC)cc1NC(=O)CN1C(=O)NC(C)(c2ccc(OC)cc2)C1=O (configuration not stated)	none (no result: AHR activator, Yeast superoxide, HIF act)
O=C(CN1CCCCCC1)Nc1ccc(F)c(F)c1	none
Cn1cnnc1SCC(=O)c1ccc(OC(F)F)cc1	none
COc1ccc(C2CC(=O)Oc3c2c(=O)n(C)c2ccccc32)c(OC)c1OC (configuration not stated)	none
Cn1c(=O)c2c(ncn2CC(=O)N/N=C/C=C/c2ccccc2[N+](=O)[O-])n(C)c1=O	AHR activator 60.8 (no result: PLC-gamma1 inh, PLCb3 inh, HGIII-sPLA2 inh)
COC(=O)[C@]12C[C@H](CC(=O)N3CCCCC3)C(=O)N(CCC3=CCCCC3)C1=C[C@H](C(C)(C)C)O[C@@H]2C	none (no result: AHR activator, Yeast superoxide, HIF act)
COC1=C[C@H](C(=O)NCc2ccccn2)[C@H](C)[C@@H](c2ccccc2)CC1=O	none (no result: AHR activator, Yeast superoxide, HIF act)
COC(=O)c1cc2c(c3c4ccccc4n(S(=O)(=O)c4ccc(OC)cc4)c13)C(=O)N(Cc1ccc(N(C)C)cc1)C2	none (no result: AHR activator, Yeast superoxide, HIF act)
CN(C)CCNC(=O)C1(O)c2cc(Br)ccc2NC(=O)N1c1ccc(Cl)cc1 (configuration not stated)	none
COC(=O)c1ccccc1NCc1cc(=O)oc2cc(O)c(O)cc12	none
O=C(NCCCn1ccnc1)c1csc2ccccc12	AHR activator 51.6
Cn1c(CN2CCCCC2)nc2cc([N+](=O)[O-])ccc21	AHR activator 67.0
COc1ccc(NC(C)=O)cc1S(=O)(=O)NCc1ccc2c(c1)OCO2	none (no result: AHR activator, Yeast superoxide, HIF act)
CCOC(=O)[C@@]12CCC3=C1N(CCC3)C(=O)[C@H](CC(=O)NCCCCc1ccccc1)C2	none (no result: AHR activator, Yeast superoxide, HIF act)
CC1(C(=O)NS(=O)(=O)Cc2ccccc2)CCN1C(=O)C1(c2ccc(Cl)cc2)CCC1 (configuration not stated)	none (no result: AHR activator, Yeast superoxide, HIF act)
CCOc1ccccc1NC(=O)c1cc(-c2ccccn2)nc2ccccc12	AHR activator 71 (no result: HIF act)
Cc1cc(S(=O)(=O)Nc2ccc(C(=O)NCCN3CCOCC3)cc2)ccc1F	none (no result: AHR activator, Yeast superoxide, HIF act)
Cc1[nH]c2ccccc2c1C(=O)CSC(=S)N(C)C1CCCCC1	none
Cn1cccc1C(=O)N1CCN(S(=O)(=O)c2ccc(Cl)s2)CC1	none (no result: AHR activator, Yeast superoxide, HIF act)
COc1ccc(Nc2cccc3ccccc23)cc1	AHR activator 77.1

High-throughput results from PubChem.
